Test results reported in the supplement of paper PMC10849652.
About 8,800 targets were measured; listed, in parts, are those with a hit and a random draw of the rest. About 0.5% of all pairs of compound and target were hits.

Legend:
Experiment in all cases: log2 fold change, soluble protein after heating vs DMSO (PISA); higher = thermal stabilisation; K562 lysate, 10 uM; active = over 0.2 and 3.5 SD of the protein, either way, in both replicates (recomputed)
nilotinib = compound: Cc1cn(-c2cc(NC(=O)c3ccc(C)c(Nc4nccc(-c5cccnc5)n4)c3)cc(C(F)(F)F)c2)cn1 [nilotinib]
How it was run: (§1)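 Quantification was by TMTpro 16plex LC-MS/MS with equalised channel sums, applied to the supernatant after 21,000xg for 90 min. Samples were crude K562 extract at 1 mg/mL protein in PBS pH 7.4 with 1 mM MgCl2, treated with 10 μM compound for 30 min, heated for 3 min across 48°C-58°C, pooled and brought to 0.5% NP-40 at 4°C. Values are log-two fold changes in thermal stability relative to solvent controls, from duplicates.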

[1] = compound: Cc1nc(Nc2n[nH]c3c2CN(C(=O)N[C@H](CN(C)C)c2ccccc2)C3(C)C)c2sccc2n1
How it was run: as §1

dasatinib = compound: Cc1nc(Nc2ncc(C(=O)Nc3c(C)cccc3Cl)s2)cc(N2CCN(CCO)CC2)n1 [dasatinib]
How it was run: as §1

[2] = compound: Cc1ncc(-c2ccnc(Nc3ccc(S(C)(=O)=O)cc3)n2)n1C(C)C
How it was run: as §1

[3] = compound: Cn1cc(-c2ccc3c(c2)CCN3C(=O)Cc2cccc(C(F)(F)F)c2)c2c(N)ncnc21
How it was run: as §1

quisinostat = compound: Cn1cc(CNCC2CCN(c3ncc(C(=O)NO)cn3)CC2)c2ccccc21 [quisinostat]
How it was run: as §1

tipifarnib = compound: Cn1cncc1[C@@](N)(c1ccc(Cl)cc1)c1ccc2c(c1)c(-c1cccc(Cl)c1)cc(=O)n2C [tipifarnib]
How it was run: as §1

[4] = compound: NC(=O)Nc1cc(-c2cccc(F)c2)sc1C(=O)N[C@H]1CCCNC1
How it was run: as §1

[5] = compound: NC(=O)c1cnc(N[C@@H]2CCCC[C@@H]2N)nc1Nc1cccc(-n2nccn2)c1
How it was run: as §1

[6] = compound: NC1(c2ccc(-c3nc4ccn5c(=O)[nH]nc5c4cc3-c3ccccc3)cc2)CCC1
How it was run: as §1

[7] = compound: NCC(=O)Nc1ccc(-n2nc(C(F)(F)F)cc2-c2ccc3c(ccc4ccccc43)c2)cc1
How it was run: as §1

vorinostat = compound: O=C(CCCCCCC(=O)Nc1ccccc1)NO [vorinostat]
How it was run: as §1

silmitasertib = compound: O=C(O)c1ccc2c(c1)nc(Nc1cccc(Cl)c1)c1ccncc12 [silmitasertib]
How it was run: as §1

[8] = compound: O=C1NC(=O)C(c2cnc3ccccn23)=C1c1cn2c3c(cc(F)cc13)CN(C(=O)N1CCCCC1)CC2
How it was run: as §1

entospletinib = compound: c1cn2cc(-c3ccc4cn[nH]c4c3)nc(Nc3ccc(N4CCOCC4)cc3)c2n1 [entospletinib]
How it was run: as §1

Measured: log2 fold change

SSNA1 (UniProt O43805)
Sequence of UniProt O43805 (O43805 whole entry, looked up): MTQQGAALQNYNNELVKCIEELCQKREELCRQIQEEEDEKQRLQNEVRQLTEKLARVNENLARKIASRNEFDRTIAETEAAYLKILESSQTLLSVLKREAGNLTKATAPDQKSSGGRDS
active: vorinostat -0.34
inactive: nilotinib -0.038 | [1] 0.057 | dasatinib -0.004 | [2] -0.004 | [3] -0.079 | quisinostat 0.081 | tipifarnib 0.007 | [4] -0.039 | [5] 0.006 | [6] 0.019 | [7] -0.036 | silmitasertib 0 | [8] -0.023 | entospletinib -0.065

TARBP2 (UniProt Q15633)
Sequence of UniProt Q15633 (Q15633 whole entry, looked up): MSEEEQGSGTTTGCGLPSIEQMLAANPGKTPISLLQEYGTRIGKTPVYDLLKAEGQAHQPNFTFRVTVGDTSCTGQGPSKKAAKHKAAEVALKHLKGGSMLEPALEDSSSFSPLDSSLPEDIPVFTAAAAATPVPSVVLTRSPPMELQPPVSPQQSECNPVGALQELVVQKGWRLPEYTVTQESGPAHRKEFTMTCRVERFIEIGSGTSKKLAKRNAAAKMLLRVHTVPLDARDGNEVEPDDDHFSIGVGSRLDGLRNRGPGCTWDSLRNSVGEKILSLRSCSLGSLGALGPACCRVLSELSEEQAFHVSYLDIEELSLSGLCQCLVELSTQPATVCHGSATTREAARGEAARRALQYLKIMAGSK
active: vorinostat -0.519
inactive: nilotinib 0.003 | [1] 0.019 | dasatinib -0.038 | [2] 0.005 | [3] -0.056 | quisinostat -0.106 | tipifarnib -0.067 | [4] 0.065 | [5] -0.029 | [6] 0.056 | [7] -0.017 | silmitasertib 0.024 | [8] -0.03 | entospletinib -0.002

TAF9 (UniProt Q16594)
Sequence of UniProt Q16594 (Q16594 whole entry, looked up): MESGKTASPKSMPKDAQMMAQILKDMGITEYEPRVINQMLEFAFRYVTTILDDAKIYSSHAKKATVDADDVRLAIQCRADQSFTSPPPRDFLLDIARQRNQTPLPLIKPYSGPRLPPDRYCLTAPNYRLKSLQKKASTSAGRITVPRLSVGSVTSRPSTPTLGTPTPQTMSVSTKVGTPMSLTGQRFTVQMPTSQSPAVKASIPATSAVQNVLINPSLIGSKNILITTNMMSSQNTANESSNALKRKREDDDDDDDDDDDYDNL
inactive: nilotinib -0.043 | [1] 0.049 | dasatinib -0.017 | [2] -0.003 | [3] 0.021 | quisinostat -0.055 | tipifarnib -0.029 | [4] 0.013 | [5] 0.084 | [6] -0.024 | [7] 0.002 | vorinostat -0.099 | silmitasertib -0.011 | [8] -0.003 | entospletinib -0.017

SLC26A6 (UniProt Q9BXS9)
inactive: nilotinib 0.057 | [1] 0.05 | dasatinib -0.4 | [2] 0.164 | [3] -0.154 | quisinostat 0.006 | tipifarnib 0.05 | [4] 0.033 | [5] 0.054 | [6] -0.128 | [7] 0.012 | vorinostat 0.048 | silmitasertib 0.03 | [8] 0.021 | entospletinib -0.111

STK39 (UniProt Q9UEW8)
inactive: nilotinib -0.104 | [1] 0.071 | dasatinib -0.045 | [2] -0.024 | [3] 0.046 | quisinostat -0.084 | tipifarnib -0.053 | [4] 0.053 | [5] 0.058 | [6] -0.082 | [7] -0.01 | silmitasertib 0.028 | [8] -0.006 | entospletinib -0.026
active: vorinostat -0.633

SMC2 (UniProt O95347)
inactive: nilotinib -0.017 | [1] -0.005 | dasatinib -0.036 | [2] 0.007 | [3] 0.025 | quisinostat -0.023 | tipifarnib 0.024 | [4] 0.034 | [5] 0.017 | [6] -0.003 | [7] 0.014 | silmitasertib 0.016 | [8] -0.01 | entospletinib 0.009
active: vorinostat -0.308

SHCBP1 (UniProt Q8NEM2)
active: vorinostat -0.37
inactive: nilotinib -0.051 | [1] -0.024 | dasatinib -0.071 | [2] -0.043 | [3] 0.026 | quisinostat -0.019 | tipifarnib -0.035 | [4] -0.009 | [5] -0.019 | [6] -0.016 | [7] 0.02 | silmitasertib 0.04 | [8] -0.009 | entospletinib -0.013

SMAP2 (UniProt Q8WU79)
inactive: nilotinib -0.058 | [1] 0.026 | dasatinib -0.013 | [2] 0.037 | [3] 0.06 | quisinostat 0.072 | tipifarnib -0.038 | [4] 0.076 | [5] 0.026 | [6] 0.022 | [7] 0 | vorinostat -0.032 | silmitasertib 0.017 | [8] -0.04 | entospletinib -0.028

STK36 (UniProt Q9NRP7)
Sequence of UniProt Q9NRP7 (Q9NRP7 whole entry, looked up): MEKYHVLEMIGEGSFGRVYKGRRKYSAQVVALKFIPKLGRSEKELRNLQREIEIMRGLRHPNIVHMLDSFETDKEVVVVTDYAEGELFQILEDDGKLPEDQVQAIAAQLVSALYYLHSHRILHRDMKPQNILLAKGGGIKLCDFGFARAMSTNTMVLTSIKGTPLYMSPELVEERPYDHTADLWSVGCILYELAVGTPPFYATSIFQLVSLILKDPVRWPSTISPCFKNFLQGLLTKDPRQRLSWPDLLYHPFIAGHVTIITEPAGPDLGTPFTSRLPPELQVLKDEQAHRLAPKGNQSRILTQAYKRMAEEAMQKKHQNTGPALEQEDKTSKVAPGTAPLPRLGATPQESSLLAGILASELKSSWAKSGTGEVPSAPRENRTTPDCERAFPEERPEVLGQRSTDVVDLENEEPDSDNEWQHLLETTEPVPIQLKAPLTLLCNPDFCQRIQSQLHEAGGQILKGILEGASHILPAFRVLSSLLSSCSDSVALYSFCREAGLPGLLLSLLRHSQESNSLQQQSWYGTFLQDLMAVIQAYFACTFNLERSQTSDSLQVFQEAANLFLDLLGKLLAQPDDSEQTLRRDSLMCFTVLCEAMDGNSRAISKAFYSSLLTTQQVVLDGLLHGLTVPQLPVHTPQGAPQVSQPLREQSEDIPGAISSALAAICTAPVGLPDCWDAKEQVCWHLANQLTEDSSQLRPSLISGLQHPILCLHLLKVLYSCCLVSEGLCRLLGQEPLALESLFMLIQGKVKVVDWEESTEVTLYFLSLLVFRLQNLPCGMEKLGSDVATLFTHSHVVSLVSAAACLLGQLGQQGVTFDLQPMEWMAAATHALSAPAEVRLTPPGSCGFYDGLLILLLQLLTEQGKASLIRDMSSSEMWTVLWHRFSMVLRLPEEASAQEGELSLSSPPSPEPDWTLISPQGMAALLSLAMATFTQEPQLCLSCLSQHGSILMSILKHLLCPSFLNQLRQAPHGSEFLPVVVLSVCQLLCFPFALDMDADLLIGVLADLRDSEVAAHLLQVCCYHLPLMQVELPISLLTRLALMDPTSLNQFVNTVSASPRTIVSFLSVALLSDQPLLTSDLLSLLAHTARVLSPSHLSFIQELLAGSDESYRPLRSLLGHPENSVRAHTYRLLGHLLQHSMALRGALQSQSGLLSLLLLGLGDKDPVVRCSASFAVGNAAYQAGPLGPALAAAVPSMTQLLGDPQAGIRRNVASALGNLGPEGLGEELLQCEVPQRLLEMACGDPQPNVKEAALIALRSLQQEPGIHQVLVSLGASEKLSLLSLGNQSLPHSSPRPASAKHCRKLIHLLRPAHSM
inactive: nilotinib 0.081 | [1] -0.179 | dasatinib -0.142 | [2] -0.02 | [3] -0.113 | tipifarnib -0.059 | [4] 0.059 | [5] 0.117 | [6] -0.265 | [7] 0.283 | vorinostat 0.143 | silmitasertib -0.032 | [8] 0.101 | entospletinib -0.031
active: quisinostat -1.31

SMC4 (UniProt Q9NTJ3)
inactive: nilotinib -0.01 | [1] 0.009 | dasatinib -0.03 | [2] 0.016 | [3] 0.003 | quisinostat -0.014 | tipifarnib -0.003 | [4] 0.027 | [5] 0.009 | [6] -0.023 | [7] 0.013 | silmitasertib 0.011 | [8] -0.015 | entospletinib 0.009
active: vorinostat -0.296

SLC30A9 (UniProt Q6PML9)
Sequence of UniProt Q6PML9 (Q6PML9 whole entry, looked up): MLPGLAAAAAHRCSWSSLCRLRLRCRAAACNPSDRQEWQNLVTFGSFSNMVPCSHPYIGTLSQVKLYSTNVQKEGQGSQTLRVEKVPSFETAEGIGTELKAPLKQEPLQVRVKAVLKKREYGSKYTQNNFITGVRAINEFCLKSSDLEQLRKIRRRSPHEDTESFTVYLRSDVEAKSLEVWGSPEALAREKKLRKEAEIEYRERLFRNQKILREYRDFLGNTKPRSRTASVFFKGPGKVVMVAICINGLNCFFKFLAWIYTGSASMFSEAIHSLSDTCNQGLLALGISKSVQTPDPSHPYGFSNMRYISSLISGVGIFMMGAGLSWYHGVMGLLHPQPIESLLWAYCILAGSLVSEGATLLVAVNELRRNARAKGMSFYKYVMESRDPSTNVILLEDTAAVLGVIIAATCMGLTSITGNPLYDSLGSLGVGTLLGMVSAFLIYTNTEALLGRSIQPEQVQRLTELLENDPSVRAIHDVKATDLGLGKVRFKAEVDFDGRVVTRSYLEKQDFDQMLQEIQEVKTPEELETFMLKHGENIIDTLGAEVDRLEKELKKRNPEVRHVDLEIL
inactive: nilotinib -0.026 | [1] 0.013 | dasatinib -0.035 | [2] -0.049 | [3] 0.055 | quisinostat 0.041 | tipifarnib 0.14 | [4] -0.044 | [5] -0.026 | [6] -0.008 | [7] -0.109 | vorinostat 0.071 | silmitasertib -0.058 | [8] 0.004 | entospletinib -0.027

SLC38A10 (UniProt Q9HBR0)
Sequence of UniProt Q9HBR0 (Q9HBR0 whole entry, looked up): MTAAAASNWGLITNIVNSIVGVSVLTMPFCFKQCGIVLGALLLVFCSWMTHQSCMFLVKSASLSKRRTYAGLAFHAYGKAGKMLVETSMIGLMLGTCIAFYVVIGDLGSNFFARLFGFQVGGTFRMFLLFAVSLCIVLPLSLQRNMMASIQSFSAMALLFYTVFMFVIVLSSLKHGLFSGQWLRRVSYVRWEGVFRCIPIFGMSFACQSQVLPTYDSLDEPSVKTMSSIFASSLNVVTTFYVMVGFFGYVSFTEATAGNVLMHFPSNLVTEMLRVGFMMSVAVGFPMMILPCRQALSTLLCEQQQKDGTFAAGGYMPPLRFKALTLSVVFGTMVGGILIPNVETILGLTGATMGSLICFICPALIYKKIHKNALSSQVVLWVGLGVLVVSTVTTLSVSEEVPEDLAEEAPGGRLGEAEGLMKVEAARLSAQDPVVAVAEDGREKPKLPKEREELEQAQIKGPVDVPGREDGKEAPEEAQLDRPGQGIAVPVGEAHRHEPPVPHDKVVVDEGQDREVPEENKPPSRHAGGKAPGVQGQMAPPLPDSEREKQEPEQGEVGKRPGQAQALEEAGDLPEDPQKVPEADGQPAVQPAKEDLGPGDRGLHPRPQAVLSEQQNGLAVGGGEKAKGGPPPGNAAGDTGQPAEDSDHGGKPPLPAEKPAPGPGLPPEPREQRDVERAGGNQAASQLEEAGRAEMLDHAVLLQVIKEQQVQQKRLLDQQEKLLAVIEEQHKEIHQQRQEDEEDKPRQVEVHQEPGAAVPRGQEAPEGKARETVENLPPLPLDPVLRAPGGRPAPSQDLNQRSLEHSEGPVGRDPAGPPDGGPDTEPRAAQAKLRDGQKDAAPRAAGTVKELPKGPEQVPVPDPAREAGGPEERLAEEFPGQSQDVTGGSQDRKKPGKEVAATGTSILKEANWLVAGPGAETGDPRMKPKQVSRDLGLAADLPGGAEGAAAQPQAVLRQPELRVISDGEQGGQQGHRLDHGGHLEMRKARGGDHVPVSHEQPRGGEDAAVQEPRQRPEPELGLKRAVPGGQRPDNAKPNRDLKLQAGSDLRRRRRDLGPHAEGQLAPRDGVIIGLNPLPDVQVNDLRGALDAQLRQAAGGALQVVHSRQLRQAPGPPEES
inactive: nilotinib 0.072 | [1] -0.073 | dasatinib -0.009 | [2] 0.05 | [3] -0.031 | quisinostat -0.013 | tipifarnib 0.047 | [4] -0.039 | [5] 0.01 | [6] 0.023 | [7] -0.034 | vorinostat 0.044 | silmitasertib -0.013 | [8] 0.08 | entospletinib 0.024

SLC25A25 isoform 3 (UniProt Q6KCM7)
Sequence of UniProt Q6KCM7 (Q6KCM7 whole entry, looked up): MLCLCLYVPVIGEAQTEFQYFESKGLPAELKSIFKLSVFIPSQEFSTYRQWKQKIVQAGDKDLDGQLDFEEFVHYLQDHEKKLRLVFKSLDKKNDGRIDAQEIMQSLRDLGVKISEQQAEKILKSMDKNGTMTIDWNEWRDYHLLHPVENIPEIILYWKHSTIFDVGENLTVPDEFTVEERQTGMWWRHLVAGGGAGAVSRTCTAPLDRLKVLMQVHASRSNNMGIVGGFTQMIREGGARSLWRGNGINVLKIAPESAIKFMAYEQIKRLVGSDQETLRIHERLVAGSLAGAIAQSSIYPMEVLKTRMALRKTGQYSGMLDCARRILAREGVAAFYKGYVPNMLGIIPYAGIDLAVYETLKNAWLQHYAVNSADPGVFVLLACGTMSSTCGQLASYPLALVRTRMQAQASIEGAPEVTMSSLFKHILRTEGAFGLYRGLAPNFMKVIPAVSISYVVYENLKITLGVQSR
inactive: nilotinib 0.027 | [1] -0.015 | dasatinib 0.03 | [2] -0.063 | [3] 0.031 | quisinostat -0.038 | tipifarnib -0.006 | [4] 0.021 | [5] 0.007 | [6] -0.025 | [7] 0.016 | vorinostat 0.054 | silmitasertib 0.02 | [8] -0.036 | entospletinib 0.001

SLC27A2 (UniProt O14975)
inactive: nilotinib 0.056 | [1] -0.027 | dasatinib 0.038 | [2] -0.053 | [3] -0.011 | quisinostat -0.078 | tipifarnib 0.031 | [4] -0.06 | [5] -0.033 | [6] 0.029 | [7] -0.108 | vorinostat -0.237 | silmitasertib 0.08 | [8] 0.367 | entospletinib -0.023

SMAD2 (UniProt Q15796)
inactive: nilotinib 0.025 | [1] 0.116 | dasatinib 0.006 | [2] -0.059 | [3] 0.011 | quisinostat -0.012 | tipifarnib 0.055 | [4] 0.038 | [5] -0.015 | [6] 0.042 | [7] -0.025 | silmitasertib -0.051 | [8] 0.008 | entospletinib -0.049
active: vorinostat -0.752

SMARCAD1 isoform 2 (UniProt Q9H4L7)
inactive: nilotinib -0.001 | [1] -0.008 | dasatinib -0.033 | [2] -0.005 | [3] -0.005 | quisinostat -0.054 | tipifarnib -0.025 | [4] 0.016 | [5] 0.059 | [6] -0.007 | [7] -0.005 | silmitasertib 0.012 | [8] 0.014 | entospletinib 0.013
active: vorinostat -0.27

SKA2 (UniProt Q8WVK7)
Sequence of UniProt Q8WVK7 (Q8WVK7 whole entry, looked up): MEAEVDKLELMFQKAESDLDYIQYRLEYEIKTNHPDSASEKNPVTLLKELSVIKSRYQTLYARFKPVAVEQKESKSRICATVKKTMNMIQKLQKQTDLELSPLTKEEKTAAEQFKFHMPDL
active: vorinostat -0.364
inactive: nilotinib -0.062 | [1] 0.015 | dasatinib 0.005 | [2] 0.005 | [3] 0.026 | quisinostat 0.122 | tipifarnib -0.052 | [4] -0.022 | [5] 0.004 | [6] -0.023 | [7] 0.086 | silmitasertib -0.035 | [8] 0.067 | entospletinib -0.028

SNX6, A0A0A0MRI2
active: vorinostat -0.325
inactive: nilotinib -0.021 | [1] 0.009 | dasatinib 0.003 | [2] 0.03 | [3] 0.027 | quisinostat -0.003 | tipifarnib 0.007 | [4] -0.015 | [5] 0.016 | [6] 0.016 | [7] -0.005 | silmitasertib 0.018 | [8] 0.015 | entospletinib 0.003

SLC29A2 (UniProt Q14542)
Sequence of UniProt Q14542 (Q14542 whole entry, looked up): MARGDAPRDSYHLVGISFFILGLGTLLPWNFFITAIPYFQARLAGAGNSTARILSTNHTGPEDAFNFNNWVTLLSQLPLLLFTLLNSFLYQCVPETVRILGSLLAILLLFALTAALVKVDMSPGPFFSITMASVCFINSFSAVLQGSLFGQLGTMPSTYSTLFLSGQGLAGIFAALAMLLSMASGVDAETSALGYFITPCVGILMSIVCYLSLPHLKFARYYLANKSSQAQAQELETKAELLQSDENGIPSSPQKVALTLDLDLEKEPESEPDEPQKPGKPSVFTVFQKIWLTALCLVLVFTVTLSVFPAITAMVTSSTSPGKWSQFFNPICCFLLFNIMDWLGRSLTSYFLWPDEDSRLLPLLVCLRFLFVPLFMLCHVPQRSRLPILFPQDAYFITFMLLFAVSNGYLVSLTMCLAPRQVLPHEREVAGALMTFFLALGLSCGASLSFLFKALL
inactive: nilotinib 0.083 | [1] 0.095 | dasatinib 0.029 | [2] 0.058 | [3] 0.037 | quisinostat -0.242 | tipifarnib 0.048 | [4] 0.088 | [5] -0.037 | [6] -0.021 | [7] -0.045 | vorinostat 0.139 | silmitasertib 0.117 | [8] 0.031 | entospletinib -0.06

STIM1 (UniProt Q13586)
inactive: nilotinib -0.031 | [1] -0.019 | dasatinib -0.03 | [2] 0.001 | [3] -0.027 | quisinostat 0.023 | tipifarnib -0.012 | [4] 0.009 | [5] 0 | [6] -0.031 | [7] 0.026 | vorinostat 0.126 | silmitasertib -0.01 | [8] 0.018 | entospletinib -0.025

SMG6 (UniProt Q86US8)
active: vorinostat -0.3
inactive: nilotinib -0.067 | [1] 0.028 | dasatinib 0.048 | [2] 0.079 | [3] 0.082 | quisinostat -0.05 | tipifarnib -0.065 | [4] 0.028 | [5] 0.065 | [6] 0.011 | [7] 0.119 | silmitasertib 0.015 | [8] -0.012 | entospletinib 0.024
